Broadly, the inhibition is the relative decrease from the control value, in per cent.

Molecules are shown by their SMILES. In all, about 290,000 compounds went through this assay and about 1,500 (0.52%) were called active. This is one part of a sample in which actives are shown more often than they occur. Cut-off read from the data, not from the text of the source: active = inhibition above about 50%; inactive = the rest.

The values below come from PubChem BioAssay AID1654 (Sanford-Burnham Center for Chemical Genomics, 2009).

In the assay the target is Dual specificity protein phosphatase 3 (Homo sapiens) (UniProt P51452). The assay is described as follows: VHR1 phosphatase inhibitors, primary screen, biochemical, absorbance, uHTS (AID 1654). Particulars: recombinant VHR phosphatase, pNPP absorbance, at 13.3 µM, active compounds read high.
Sequence of Dual specificity protein phosphatase 3 (Homo sapiens) (P51452 whole entry, looked up): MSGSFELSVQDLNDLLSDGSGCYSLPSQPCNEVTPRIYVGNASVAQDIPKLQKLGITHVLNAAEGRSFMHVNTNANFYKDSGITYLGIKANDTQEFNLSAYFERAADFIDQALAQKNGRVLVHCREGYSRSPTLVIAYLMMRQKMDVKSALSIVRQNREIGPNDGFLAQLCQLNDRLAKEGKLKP
For the compound `Cc1c(C(=O)NC(C)C2CC3CCC2C3)cccc1[N+](=O)[O-]` (stereo not drawn), the inhibition is 54.4% (active).

Regarding `O=C(c1nnc(-c2ccc(Cl)cc2)o1)C1CCCC1`, the inhibition is 51.3% (active).

For `CCN(CC)CCCNC(=O)Cn1cnc2sc(C)c(S(=O)(=O)N3CCN(c4ncccn4)CC3)c2c1=O`, the inhibition is 7.7% (inactive).

As to `COc1ccc(-c2cc(C(=O)n3cnc4ccccc43)c3ccccc3n2)cc1`, the inhibition is 51.6% (active).

Regarding `CCn1c(=S)sc2c(=O)n(CC(=O)Nc3ccc(OC)cc3)c(C)nc21`, the inhibition was 57.9% (active).

As to `CC(=O)Nc1ccc(Nc2ncnc3c2nnn3Cc2ccccc2Cl)cc1`, the inhibition is 52% (active).

Take `CC(=O)c1ccc(OC(=O)N2CCOCC2)cc1`: the inhibition was 1.7% (inactive).

For the compound `Cc1ccccc1NC(=O)CN1C(=O)N/C(=C\c2cccn2-c2cccc(C(=O)O)c2)C1=O`, the inhibition is 35.6% (inactive).

In the case of `Cc1c(CCC(=O)O)c(=O)oc2cc(OCc3ccc(Br)cc3)ccc12`, the inhibition was 2.4% (inactive).

With `CC(C)c1ccc(NC2CCCN(C(=O)c3ccncc3)C2)cc1` (stereo not drawn), the inhibition was 13.7% (inactive).

Consider `COc1ccc(CCc2nc(-c3cccs3)no2)cc1`, for which the inhibition was -3.6% (inactive).

Consider `CCc1ccc(N2CC(C(=O)NC3=NCCS3)CC2=O)cc1` (stereo not drawn), for which the inhibition was 54.4% (active).

`O=S(=O)(NC1CCCCC1N1CCCCC1)c1ccc(Cl)cc1` (stereo not drawn): the inhibition was 52% (active).

With `COc1cc(C(=O)N2CCN(C3CCC(C)CC3)CC2)cc(OC)c1OC` (stereo not drawn), the inhibition is 16.6% (inactive).

As to `CSc1ncccc1C(=O)OCc1ccc(Br)cc1`, the inhibition was 58.3% (active).

As for `CCN(CC)c1ccc(/C=N/NC(=O)CNC(=O)c2cccnc2)cc1`, the inhibition was -4.7% (inactive).

With `Cc1ccc(C)c(S(=O)(=O)Nc2cc(C)on2)c1`, the inhibition was 16.3% (inactive).

Turning to `CC(C)CC(=O)NC(=S)NNC(=O)c1cccc([N+](=O)[O-])c1`, the inhibition is -16.7% (inactive).

With `CCc1nnc(NC(=O)c2sc3nc(C)cc(COC)c3c2N)s1`, the inhibition was 3.9% (inactive).

`O=C1CCC(C(=O)N2CCCCO2)CN1Cc1cccc(C(F)(F)F)c1` (stereo not drawn): the inhibition is 23.9% (inactive).

For the compound `Cc1ccc(S(=O)(=O)NCC2CCC(C(=O)N3CCOCC3)CC2)cc1` (stereo not drawn), the inhibition was 52% (active).

As for `CCS(=O)(=O)NCCc1ccc(OC)c(OC)c1`, the inhibition is 3.5% (inactive).

With `CCOc1ccc(CN2CCN(CCCc3ccccc3)C(CCO)C2)cc1` (stereo not drawn), the inhibition is 8.1% (inactive).

As to `Fc1ccc(/C=N/n2c(COc3ccccc3)n[nH]c2=S)cc1`, the inhibition is 26.3% (inactive).

With `C=CCN1C(=O)C2(OCCCO2)c2cccc(Cl)c21`, the inhibition is 19.2% (inactive).

For the compound `O=S(=O)(c1ccc2c(c1)OCCO2)N1CCc2ccccc21`, the inhibition is 13.6% (inactive).

For `COc1ccccc1N1CCC(N2CCN(CC(C)(C)C)C(CCO)C2)CC1` (stereo not drawn), the inhibition is 59.1% (active).

Consider `O=C(COc1ccc(Br)cc1F)NC1CCN(Cc2ccccc2)CC1`, for which the inhibition was 4.7% (inactive).

On to `COCCCNC(=O)C1CC(=O)N(c2ccc(C)cc2)C1` (stereo not drawn), for which the inhibition was 3.4% (inactive).

With `CC(C)c1ccc2c(c1)c(SC(C)(C)C)c(CC(C)(C)C(=O)O)n2Cc1ccc(Cl)cc1`, the inhibition is -1.6% (inactive).

`CCc1ccc(NC(=O)Cn2nnc(C(=O)NCc3ccc(OC)cc3)c2N)cc1`: the inhibition was -1.9% (inactive).

Consider `COc1ccc(NC(=S)N2CCCC(CO)C2)c(OC)c1` (stereo not drawn), for which the inhibition is -17.2% (inactive).

On to `CCn1nnnc1SCC(=O)Nc1ccc(N(C)C)cc1`, for which the inhibition is 54.4% (active).

For `COc1ccc(CNC(=O)CN(c2ccc(OC)c(Cl)c2)S(=O)(=O)c2ccc(C)cc2)cc1`, the inhibition was 59.1% (active).

Regarding `CN(C(=O)c1ccccc1)c1nccnc1C#N`, the inhibition is 25% (inactive).

On to `C[C@H](NC(=O)C1CCN(S(=O)(=O)c2ccccc2)CC1)C(=O)NCc1ccccc1`, for which the inhibition is 52.3% (active).

`COCC1CCN(C(=O)C2CCC(=O)N(CC3CCCCC3)C2)CC1` (stereo not drawn): the inhibition was 6.5% (inactive).

For `COc1ccc(CCNS(=O)(=O)c2ccc(F)cc2)cc1OC`, the inhibition was 2.8% (inactive).

Regarding `CCCn1c(C(O)c2cc(OC)ccc2OC)nc2ccccc21` (stereo not drawn), the inhibition was 6.4% (inactive).

On to `COc1ccccc1OCCOc1ccc(/C=C2\C(=N)N3N=C(C)SC3=NC2=O)cc1`, for which the inhibition is 59.3% (active).

As to `Cc1sc2ncn(CC(=O)NCCN(C)C)c(=O)c2c1S(=O)(=O)N1CCC(C)CC1`, the inhibition is 5.1% (inactive).

For the compound `CCCn1cc(S(=O)(=O)c2ccc(C)cc2)c(=O)c2cc(OCC)ccc21`, the inhibition was -25.6% (inactive).

Regarding `COC(=O)C1(CCSC)NC(c2ccc(OC)cc2OC)C2C(=O)N(c3cccc(C(C)=O)c3)C(=O)C21` (stereo not drawn), the inhibition was 4.9% (inactive).

In the case of `COc1ccc(N2CCN(C(=O)c3ccc(N4CCCCS4(=O)=O)cc3)CC2)cc1`, the inhibition was 21.1% (inactive).

Regarding `Cc1noc(C)c1CCC(=O)N1CCCC(CO)(Cc2ccccc2)C1` (stereo not drawn), the inhibition is 5.7% (inactive).

In the case of `CCOc1c(Br)cc(/C=C2\C(=O)N(CCC#N)N=C2C)cc1OC`, the inhibition was 0.9% (inactive).

For `CN(C)CCN(C(=O)C1=COCCO1)c1nc2ccc(Cl)cc2s1`, the inhibition was 17.5% (inactive).

For `O=C(N1CCCCC1)N1CCN(C(=O)N2CCCCC2)CC1`, the inhibition was 17.7% (inactive).

Turning to `O=C(COC(=O)C1CC2C=CC1C2)Nc1ccccc1` (stereo not drawn), the inhibition was -9.6% (inactive).

Consider `CC(=O)N1CCc2cc(S(=O)(=O)NC3CCCCC3)ccc21`, for which the inhibition is -7.7% (inactive).

As to `Cc1ccc(S(=O)(=O)N(CC(O)CN2C(=O)NC(C)(C)C2=O)c2cccc([N+](=O)[O-])c2)cc1` (stereo not drawn), the inhibition was 6.7% (inactive).

On to `Cc1c(CCC(=O)O)c(=O)oc2cc3occ(-c4ccccc4)c3cc12`, for which the inhibition is -4.9% (inactive).

`COc1ccc(-c2cc(C(=O)N(C)Cc3ccccc3)c3ccccc3n2)cc1`: the inhibition was 12.2% (inactive).

On to `O=C(CCS(=O)(=O)c1ccc2c(c1)NC(=O)CS2)NCc1ccccc1Cl`, for which the inhibition was 25.2% (inactive).

In the case of `CC(C)=CCCC1(C)C=Cc2c(ccc3c2[nH]c2cc(O)c(C)cc23)O1` (stereo not drawn), the inhibition is 16.5% (inactive).

As for `COc1ccccc1OCCNC(=O)CCNC(=O)c1ccccc1Cl`, the inhibition is -2.5% (inactive).

As to `Cc1ccc(-c2ccnc3[nH]n(-c4ccccc4)c(=O)c23)cc1`, the inhibition is 60% (active).

For `CCOc1ncccc1C(=O)N(C)CC(=O)Nc1ccc(F)cc1`, the inhibition was 59.9% (active).

As for `CCOCCCNCc1ccc(OCc2ccc(F)cc2)c(OC)c1`, the inhibition was 23.4% (inactive).

Regarding `CCOc1ccc(N(CC(=O)NCc2ccc(OC)cc2)S(=O)(=O)c2c(C)noc2C)cc1`, the inhibition is 30.2% (inactive).

Regarding `CCC(=O)Nc1ccc(-c2ccc(N3CCCCC3)nn2)cc1`, the inhibition was -19.8% (inactive).

As to `Cc1ccc(C(=O)N2CCCC2)c(F)c1F`, the inhibition was 11.9% (inactive).

As for `O=[N+]([O-])c1cc([N+](=O)[O-])c(Oc2cc(F)cc(F)c2F)cc1NN1CCCCC1`, the inhibition is 16.6% (inactive).

Regarding `CCC(CC)C(=O)N1CCN(c2cccc(C)c2C)CC1`, the inhibition was -4.1% (inactive).

As to `CC(=O)N1c2ccc(S(=O)(=O)N3CCC(C(=O)NCc4ccc(F)cc4)CC3)cc2CC1C` (stereo not drawn), the inhibition was 34.4% (inactive).

With `CCn1c(C(O)c2cc(OC)ccc2OC)nc2ccccc21` (stereo not drawn), the inhibition was -40.5% (inactive).

In the case of `CCOC(=O)c1c(N)sc(C(C)=O)c1C`, the inhibition was 17.4% (inactive).

With `CC1(C)CC(=O)C=C(Nc2ccccc2)C1`, the inhibition is -8.5% (inactive).

As to `O=C(O)C(NS(=O)(=O)c1cccc2nsnc12)c1ccccc1` (stereo not drawn), the inhibition was 13.3% (inactive).

Regarding `CNC(=O)COC(=O)c1cc(-c2ccc(OC)cc2)nc2ccccc12`, the inhibition is 11% (inactive).

On to `CCOc1ccc(NC(=O)CN2CCN(CC(=O)Nc3ccc(OC)cc3)CC2)cc1`, for which the inhibition was -3.3% (inactive).

Take `Cc1ccc(NC(=S)N(Cc2ccco2)C(C)c2cccs2)cc1` (stereo not drawn): the inhibition is 20.7% (inactive).

Turning to `CCOc1ccc2[nH]c(=O)c(CN(CCCO)S(=O)(=O)c3ccc(F)cc3)cc2c1`, the inhibition was 39.4% (inactive).

Regarding `Cc1ccc(OCC(=O)OC(C)CN(C)Cc2ccccc2)cc1` (stereo not drawn), the inhibition is -3.9% (inactive).

Regarding `NC(=O)N1CCc2ccccc21`, the inhibition is 30.9% (inactive).

For `CC1CCCCC1NC(=O)c1cn(C)c2ccc(S(=O)(=O)N3CCOCC3)cc2c1=O` (stereo not drawn), the inhibition is 5.7% (inactive).

Take `CN(C(=O)C1CCN(c2ncnc3c2nc2n3CCCCC2)CC1)C1CCCCC1`: the inhibition is 21.1% (inactive).

As to `CSc1ncccc1C(=O)OCC(=O)N1CCOCC1`, the inhibition is 39.8% (inactive).

Turning to `O=C(NCCOc1cccnc1)c1ccc(OC2CCN(Cc3ccccn3)CC2)cc1`, the inhibition is 18.5% (inactive).

Take `CCOc1ccccc1CN1CCN(C2CCC2)CC1CCO` (stereo not drawn): the inhibition is 6.5% (inactive).

On to `CC1CCC2(CC1)NC(=O)N(CC(=O)c1ccc3c(c1)OCO3)C2=O` (stereo not drawn), for which the inhibition is 5.4% (inactive).

As for `Cc1ccc(NC(=O)C2CCCN2S(=O)(=O)c2cccc3cccnc23)c(C)c1` (stereo not drawn), the inhibition is -0.7% (inactive).

Consider `CCN1C(=NCCc2cccnc2)N[C@@H](c2ccccc2)[C@H](C(=O)OC)[C@H]1C`, for which the inhibition is 36% (inactive).

Regarding `CC(=O)N1CCN(CC(=O)Nc2ccc(C)c(F)c2)CC1`, the inhibition was 0.1% (inactive).

Take `CC1CCCCC1NC(=O)C1CCCN1S(=O)(=O)c1cccc2nsnc12` (stereo not drawn): the inhibition is 16.6% (inactive).

Regarding `CCOc1cc(/C=C2\C(=N)N3N=C(C)SC3=NC2=O)ccc1OCCOc1ccccc1`, the inhibition was 17.9% (inactive).

As for `CCC(C)c1ccccc1NC(=O)CN(C)CC(=O)Nc1ccccc1SC` (stereo not drawn), the inhibition is -2.9% (inactive).

As to `CCc1ccc(N2CC(C(=O)N3CCCCCC3)CC2=O)cc1` (stereo not drawn), the inhibition is 30.7% (inactive).

Consider `Cc1cccc(C)c1NC(=O)C(Cl)C(=O)c1ccccc1` (stereo not drawn), for which the inhibition was 0% (inactive).

Regarding `Nc1nnnn1CC(=O)N/N=C/c1ccc(-c2cccc(Cl)c2)o1`, the inhibition was 5.3% (inactive).

For the compound `Cc1[nH]c2ccccc2c1/C=N\NC(=O)Cn1nnc(-c2ccccc2)n1`, the inhibition is -6.7% (inactive).

Take `O=C(Cn1nnc(-c2ccccc2)n1)N/N=C/c1ccc(-c2ccc(Cl)cc2)o1`: the inhibition is 50.8% (active).

Regarding `Cc1ccc(-c2nc(CS(=O)(=O)CC(=O)NCc3ccc4c(c3)OCO4)c(C)o2)cc1`, the inhibition was 9.7% (inactive).
